{
  "source": "PubChem BioAssay (Tox21)",
  "note": "Results filed as inconclusive are left out. Active and inactive are the calls of the source. Calls follow the shape of the dose curve; as a rule, active = well fitted cell-killing curve with a large enough effect in the repeat runs; inconclusive = weak or mixed curves, or effect the other way; inactive = flat fitted curve, though single readings scatter. % is scaled to controls: 0 for no effect and ±100 for the full control effect; potency is read from the fitted curve at half-maximal effect.",
  "data": [
    {"assay": "qHTS assay to identify small molecule agonists of the constitutive androstane receptor (CAR) signaling pathway - cell viability counter screen (AID 1224836); also: nearly all actives have a fitted effect of over 45% in size", "settings": "HepG2-CYP2B6-hCAR viability, CellTiter-Fluor, 23 h, PK11195 added to every well; series mostly up to 92.4 µM; viability change, negative = cytotoxic: at the top concentration", "method_in_brief": "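Cells were seeded and incubated 4 hrs. Compounds were added across 15 concentrations together with PK11195 at 0.75 uM final. Plates were incubated 23 hrs at 37 C. CellTiter-Fluor was added and fluorescence measured.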", "values": [
      {"smiles": "COC(=O)/C=C(/C)N", "viability change, negative = cytotoxic": "0.185% [at 42.5 µM] (inactive)"},
      {"smiles": "CC(=O)Nc1ccc(C)c(Cl)c1", "viability change, negative = cytotoxic": "-1.04% (inactive)"},
      {"smiles": "CC(C)Nc1nc(N)nc(Cl)n1", "viability change, negative = cytotoxic": "3.65% (inactive)"},
      {"smiles": "CC(Oc1c(Cl)cccc1Cl)C1=NCCN1", "note": "(stereo not drawn)", "viability change, negative = cytotoxic": "0.309% [at 42.5 µM] (inactive)"},
      {"smiles": "Nc1ccc(Oc2ccc(N)c(N)c2)cc1", "viability change, negative = cytotoxic": "-18.3% (inactive)"},
      {"smiles": "CC(C)(CO)[C@@H](O)C(=O)NCCC(=O)O", "viability change, negative = cytotoxic": "5.86% (inactive)"},
      {"smiles": "CCN1CC(CCN2CCOCC2)C(c2ccccc2)(c2ccccc2)C1=O", "note": "(stereo not drawn)", "viability change, negative = cytotoxic": "-9.33% [at 42.5 µM] (inactive)"},
      {"smiles": "CC1(O)CSC(C)(O)CS1", "note": "(stereo not drawn)", "viability change, negative = cytotoxic": "0.587% (inactive)"},
      {"smiles": "CCCCCCn1c(=O)c2c(ncn2C)n(C)c1=O", "viability change, negative = cytotoxic": "5.27% [at 42.5 µM] (inactive)"},
      {"smiles": "CCCCCCC", "viability change, negative = cytotoxic": "-0.999% (inactive)"},
      {"smiles": "O=C(O)[C@@H]1CSCN1", "viability change, negative = cytotoxic": "0.213% [at 42.5 µM] (inactive)"},
      {"smiles": "CCOc1ccc(NS(=O)(=O)c2ccc(N)cc2)nn1", "viability change, negative = cytotoxic": "0.896% [at 42.5 µM] (inactive)"},
      {"smiles": "CCOC(=O)[C@H](CCc1ccccc1)N[C@@H](C)C(=O)N1Cc2cc(OC)c(OC)cc2C[C@H]1C(=O)O", "viability change, negative = cytotoxic": "-0.508% [at 42.5 µM] (inactive)"},
      {"smiles": "C[C@@H]1CN(c2c(F)c(N)c3c(=O)c(C(=O)O)cn(C4CC4)c3c2F)C[C@H](C)N1", "viability change, negative = cytotoxic": "-2.59% [at 19 µM] (inactive)"},
      {"smiles": "O=C1CCCc2ccccc21", "viability change, negative = cytotoxic": "-1.28% (inactive)"},
      {"smiles": "CN(CC1(C)CCCO1)S(=O)(=O)c1ccc(Cl)c(S(N)(=O)=O)c1", "note": "(stereo not drawn)", "viability change, negative = cytotoxic": "8.9% [at 42.5 µM] (inactive)"},
      {"smiles": "CC(C)C(=O)OC/C=C/c1ccccc1", "viability change, negative = cytotoxic": "1.5% (inactive)"},
      {"smiles": "O=c1[nH]c(=O)n([C@H]2C[C@H](O)[C@@H](CO)O2)cc1C(F)(F)F", "viability change, negative = cytotoxic": "0.716% [at 42.5 µM] (inactive)"},
      {"smiles": "Cc1cc2c(s1)Nc1ccccc1N=C2N1CCN(C)CC1", "Potency": "8.41 µM (active)"},
      {"smiles": "O=C(Cl)c1cccc([N+](=O)[O-])c1", "viability change, negative = cytotoxic": "13.2% (inactive)"},
      {"smiles": "COc1ccccc1OCC(O)COC(N)=O", "note": "(stereo not drawn)", "viability change, negative = cytotoxic": "6.26% [at 42.5 µM] (inactive)"},
      {"smiles": "C=CCCCCCCCCO", "viability change, negative = cytotoxic": "0.0207% (inactive)"},
      {"smiles": "Cc1nnc(SCC2=C(C(=O)O)N3C(=O)[C@@H](NC(=O)Cn4cnnn4)[C@H]3SC2)s1", "viability change, negative = cytotoxic": "-0.32% [at 42.5 µM] (inactive)"}
    ]}
  ]
}
